Test results reported in PubChem BioAssay AID1347426 (Functional Genomics Laboratory (NCATS/FGL), 2020).
The campaign covered roughly 31,000 sequences. About 1,400 (4.5%) were called active. This excerpt belongs to a sample that is enriched for actives. A number with no mark means an inactive call.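 Rule for the calls: active = median seed-adjusted z-score above 1 or below -1; inactive = the rest.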

Assay: Novel Modifiers of Survival Motor Neuron (SMN) Protein: Gene Identification via Genome-wide siRNA Screen;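 note: luminescence tracks full-length SMN protein made from the SMN2 reporter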
Conditions: HEK293T SMN2-luciferase reporter, siRNA knockdown, 72 h; actives lie on both sides
Method in brief: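 siRNA screen, 10418 genes ×3 siRNAs; 1 pmol/well, lipid reverse transfection into HEK293T SMN2-luc reporter line. 72 h, 37 °C, 5% CO2; ONE-Glo readout. Data: neg-ctrl normalized, log10, MAD; hit = MAD >1.0 or < -1.0.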

Row | Sequence | median seed-adjusted z-score
1 | GGUCAUUGCCCGAACAAUATT against BNC1 | -0.631
2 | CUAUGGUAAUGUUUGCUUUTT against ZXDB | 0.186
3 | UCAUCAAUGCUACUGGUUATT against TM7SF2 | -0.674
4 | CCUACUACCUCAAACACCATT against SYVN1 | -1.41 (active)
5 | AGUUUGAUGUUAUCAAUCUTT against PRKAG1 | 0.431
6 | CGGUGACUCUUUAUGCACATT against PMPCB | 0.507
7 | CCUUGUGCGUUACAGAAGATT against SCARA3 | -0.05
8 | UGAAUUUCGUAGUUCCAUATT against CNOT8 | 0.375
9 | CUGUCCAUAGUGUCAUUAATT against GALNT1 | -0.164
10 | GUGCUAAAGAUCAUUGAUATT against TRIM32 | 0.109
11 | GAGUGGGAAUGGUCAGGCUTT against ADORA2B | -0.471
12 | CAGUGACUGUUGUUGGUCUTT against PKD1L3 | -0.658
13 | AGUUCAUCGAUGACAUGGATT against COL6A2 | 0.0119
14 | AGAUUGAAAUCGACUUUGATT against BRD4 | 1.13 (active)
15 | CCUUAUCGAUAUUAUGAGATT against CPEB2 | -0.00928
16 | GCAUGUUCCAGAUCUAUCATT against DRD5 | -0.18
17 | CAGCUAUAAUCGUUUAUGATT against RAB22A | 0.321
18 | GGGACAAGCUUGACAAGGUTT against TRIM62 | -0.000231
19 | CGAGUACCGGGUCAAGAUATT against PLXND1 | -0.064
20 | GGAGGCUUCUUUAUGAAUUTT against FXYD4 | -0.0447
21 | CCUUCAUCCGGAAAUUAAATT against ZIM3 | -0.02
22 | GGCUUUUGCCCUAUCCAUUTT against WNK4 | 0.385
23 | CGAAUCAUUUGGGAAUUGATT against IDH1 | 0.421

Row | Sequence | median seed-adjusted z-score
24 | UCCCAGCACUUAUAGCCUATT against ANKRA2 | 1.26 (active)
25 | GGAAAGCAACAUACAGACATT against FABP6 | 0.122
26 | CAGCUGCAAUUCUAGCUAATT against RETSAT | -1.7 (active)
27 | GAGAUGCUGUGAGUAGGUATT against TTC9C | -0.571
28 | CCCGGAGAAUUCUCAAUGATT against NENF | -0.778
29 | AGCGCAUGAUUGACAGUGATT against CACNG1 | -0.452
30 | CAGCGAUGCUACGACAAUATT against PHF17 | 1.01 (active)
31 | UGGACACCGUCACCAUGAATT against GPR78 | 0.607
32 | GGCCUUACUUAUUUGUGGATT against MAP2K5 | 0.986
33 | GAACUUUUGGGACCAAAUATT against NME5 | 0.393
34 | GGUUGGAACUCGUUCCUCATT against NLGN4X | -0.1
35 | GCCUCCACGGAAGAUGUAATT against ZNF746 | 0.1
36 | CAAUGUCCCAAGAUAAAGATT against PRPSAP1 | 0.224
37 | CUUUAAGACUCAUAACGAATT against GTF2E2 | -1.32 (active)
38 | CCCACUAUGCAAAAUGUAATT against PCMT1 | 0.139
39 | GGACUUACUAAAAGCUAAATT against CRKRS | -1.16 (active)
40 | CCAUGUUCAUCAAAACUCUTT against ARHGAP1 | -1.14 (active)
41 | CUAAUAACAGGGUACAGUATT against ZNF238 | -0.491
42 | GAAUAUUCCUAUAGUGAUATT against MYOZ2 | 0.315
43 | GGACUUACCUUCAACCAAUTT against RSF1 | 0
44 | GGUUGUCAUUAACAACAGUTT against DLST | 1.16 (active)
45 | GGAACAAAAGGAUCGAAUATT against CLSTN3 | 0
46 | GGAUCAUUCUCAACGGGAUTT against KCNV2 | -1.13 (active)

Row | Sequence | median seed-adjusted z-score
47 | CGGUUAGAUUUGGACAGUATT against ARHGAP9 | 0
48 | GCACCUUUGUGACCUAUGATT against KIF9 | 0
49 | GAGUCUACCUAAUUCUGGATT against AURKA | -0.108
50 | GGAAGAAUAUGUUUAGAUATT against UBE2N | 0.995
51 | GGAGGAUCCCAUUAUACUATT against LPA | -0.321
52 | AGUGAACUCCGGUCCUGCATT against RAB11FIP3 | 0.0361
53 | GAACAACACCAACAUAAGATT against SMOC1 | 0.0453
54 | GGACCUGUAUUGGGAACAATT against ASPHD2 | -0.719
55 | CAAGAGGGUUUUUACCAUATT against SEC11C | 0.508
56 | GGCCUUAGAUGAGUCCCUATT against PABPN1 | -0.757
57 | GGUUACAAGUGUAUAACAATT against CD59 | 0.79
58 | CAUUGUAGAUUACUCAGAATT against RHOT1 | -0.189
59 | CAUCAGCUUCCGCAACUUUTT against LRP3 | -1.05 (active)
60 | GAGUGGAGCGUACAUCCUATT against ZXDA | -0.0748
61 | AGCUAACAGCGGCUCAAGATT against NR1H2 | 0.069
62 | CCGUAUAUCUGGUGGUUAUTT against PLOD2 | -0.281
63 | GGAUAUAGCUGGUGACCCATT against PCDH7 | 0.192
64 | CAGACUUGCUUAAUAGUAATT against ZFP1 | 0.0391
65 | CAUCAAUGAGGUAUACUAUTT against DYRK1B | 0.29
66 | GCACCUAUCUUGACCUGCUTT against CTSC | 0
67 | GACCUGAAUUGUAUCAUCATT against MAPK3 | -0.573
68 | UGCUUAUGAUCAACAUUUATT against LSM3 | -1.36 (active)
69 | CCUUGCUUGUGAGAGCAGATT against NPAS1 | -0.386
